The campaign covered roughly 24,000 compounds. About 50 (0.2%) were called active. Not shown: some 9% with an inconclusive outcome.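 How the source made its calls: active means inhibition above 50%; inconclusive means compound itself fluorescent, judged against control cell fluorescence; inactive means the rest.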 Only a selection was taken, and actives are over-represented in it overall.
Each compound was assayed against Integrin alpha-4 (Homo sapiens) (UniProt P13612) (assay: blockers of LDV-FITC ligand binding on VLA-4 – Jurkat cells, Mn2+ activated, primary screen (AID 529;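 further: 0% = Mn2+ stimulated cells lacking compound and 100% = ligand binding without Mn2+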)). Details: LDV-FITC binding with Mn2+, flow cytometry, stronger effect = higher value, 100% = Mn2+-driven binding gain fully reversed, screened at 10 µM (by protocol).
Chain of Integrin alpha-4 (Homo sapiens) (P13612 whole entry, looked up): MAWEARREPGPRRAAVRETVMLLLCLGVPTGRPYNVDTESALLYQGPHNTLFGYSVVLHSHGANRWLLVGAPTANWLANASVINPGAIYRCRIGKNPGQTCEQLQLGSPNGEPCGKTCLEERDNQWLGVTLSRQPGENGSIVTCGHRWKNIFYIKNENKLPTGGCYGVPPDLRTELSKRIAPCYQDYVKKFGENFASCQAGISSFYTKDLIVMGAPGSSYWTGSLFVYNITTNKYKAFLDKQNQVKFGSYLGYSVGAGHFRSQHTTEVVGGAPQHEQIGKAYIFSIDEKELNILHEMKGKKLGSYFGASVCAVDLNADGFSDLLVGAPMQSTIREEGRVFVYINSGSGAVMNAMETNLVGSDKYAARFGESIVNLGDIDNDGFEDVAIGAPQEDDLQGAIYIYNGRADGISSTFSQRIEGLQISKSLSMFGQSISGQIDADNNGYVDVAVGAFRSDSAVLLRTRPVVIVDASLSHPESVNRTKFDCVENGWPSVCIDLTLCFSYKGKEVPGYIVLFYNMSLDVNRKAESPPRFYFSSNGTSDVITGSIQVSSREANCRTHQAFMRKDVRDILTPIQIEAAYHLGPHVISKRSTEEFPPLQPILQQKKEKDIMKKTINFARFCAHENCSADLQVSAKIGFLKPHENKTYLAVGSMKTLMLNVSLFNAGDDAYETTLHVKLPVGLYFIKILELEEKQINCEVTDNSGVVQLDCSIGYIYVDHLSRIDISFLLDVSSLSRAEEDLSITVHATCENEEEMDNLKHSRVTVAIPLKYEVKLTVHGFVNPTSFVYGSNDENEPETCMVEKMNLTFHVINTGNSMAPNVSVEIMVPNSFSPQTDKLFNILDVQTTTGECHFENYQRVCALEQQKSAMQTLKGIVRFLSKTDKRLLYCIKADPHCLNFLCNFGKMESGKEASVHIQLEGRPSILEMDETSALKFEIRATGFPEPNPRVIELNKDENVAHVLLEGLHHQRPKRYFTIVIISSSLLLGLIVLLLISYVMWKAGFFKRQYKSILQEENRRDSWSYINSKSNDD

inhibition, inactive:
CCOC(=O)N1CCC(C(N)=O)CC1 -7%, CN(C)S(=O)(=O)c1cccc(C(=O)Nc2cccnc2)c1 -37.5%, CN(C)CCCNC(=O)c1ccc2[nH]c3ccccc3c2c1 -6%, O=C(NCc1ccc2c(c1)OCO2)c1cc2c(s1)CS(=O)(=O)C2 -4%, CCOC(=O)c1cccc(NC(=O)CCc2c(C)nc3ncnn3c2C)c1 10%, CCOC(=O)N1CCN(C(=O)CSc2nnc(-c3c[nH]c4ccccc34)n2CCOC)CC1 9%, COc1ccccc1C(=O)N1CCNC(=O)C1CC(=O)Nc1ccc(Cl)cc1 (stereo not drawn) -4.5%, Cc1ccc(C)c(N(CC(=O)NCc2ccco2)C(=O)CCC(=O)Nc2ccccn2)c1 -3%, O=C(NC1(C(F)(F)F)N=C2SCCN2C1=O)c1ccco1 (stereo not drawn) -21%, CCOC(=O)c1[nH]c2c(c1C)C(=O)CC(c1ccc(N(C)C)cc1)C2 (stereo not drawn) -3%, CCOc1ccccc1NC(=O)C1CCC(CNc2c(N3CCOCC3)c(=O)c2=O)CC1 (stereo not drawn) 2%, Cc1cc(=O)n2nc(N3CCCC(C(=O)N4CCN(C)CC4)C3)sc2n1 (stereo not drawn) -12.3%, CC(Sc1sc(=S)sc1SC(C)C(=O)O)C(=O)O (stereo not drawn) -53.5%, CCCN1CCN(CCCNC(=O)CN2C(=O)COc3ccccc32)CC1 1%, N#Cc1ccc(COC(=O)Cn2nnc(-c3ccccc3)n2)cc1 -9.5%, COc1cc(C2C(C(=O)Nc3ccc(F)cc3)=C(C)Nc3nc(CCCO)nn32)cc(OC)c1OC (stereo not drawn) -7%, COc1cc2c(cc1OC)C(c1ccc(C)o1)CC(=O)N2 (stereo not drawn) 3%, CCOC(=O)N1CCC(NC(=O)CN2C(=O)COc3ccc(C(C)(C)C)cc32)CC1 7%, CCOC(=O)C1CCN(C(=O)CSc2cc(=O)n(C)c3ccccc23)CC1 -2%, COc1ccc(S(=O)(=O)NC2(C(F)(F)F)N=C3SCCN3C2=O)cc1 (stereo not drawn) -5%, COc1ccc(OC)c(C2N(c3ccccn3)C(=O)C3CCCN32)c1 (stereo not drawn) -11%, Cc1ccc(-n2nc3c(c2NC(=O)c2ccc4c(c2)OCO4)CSC3)c(C)c1 13%, CCN(CC)CCNC(=O)Cn1cnc2sc(C)c(S(=O)(=O)N3CCOCC3)c2c1=O 0%, CCn1cc(C(=O)N2CC=C(c3ccccc3)CC2)c(=O)c2ccc(C)nc21 4%, O=C(O)C1CCN(S(=O)(=O)N2CCOCC2)CC1 0%, Cc1cccc(N2CCN(S(=O)(=O)c3ccc4c(c3)c(=O)n(C)c(=O)n4C)CC2C)c1 (stereo not drawn) -4%, CCn1c(CSc2ncccn2)nnc1SCC(=O)N1c2ccccc2CC1C (stereo not drawn) 5.5%, Cc1nc2nc(SCC(=O)NCc3ccco3)nn2c(C)c1Cc1ccccc1 -12.3%, O=C(C(Cc1ccccc1)n1cccc1)N1CCN(C2CCCCC2)CC1 (stereo not drawn) 15%, O=C(CN1C(=O)CCS(=O)(=O)c2ccccc21)NCc1ccc(F)cc1 -3%, O=C(NCc1cccs1)c1ccc2c(c1)ncn2C1CCCC1 -10%, Cc1onc(-c2ccccc2Cl)c1C(=O)NCCn1ccc2ccccc21 -7%, Cn1c(=O)cc(SCC(=O)N2CCCC2)c2cc(Cl)ccc21 2%, O=C(NCCCN1CCN(Cc2ccccc2)CC1)C1CCN(S(=O)(=O)N2CCCC2)CC1 -27%, CCOC(=O)c1ccn(-c2nc(-c3ccco3)cc(C(F)(F)F)n2)n1 -5%, CCOC(=O)C1(C(F)(F)F)N=C(N(C)C)OC(N(C)C)=N1 20%, CCC(C)Sc1nnc(-c2c[nH]c3ccccc23)n1CCOC (stereo not drawn) 10%, Cc1nc(C)c2c(c1C(F)(F)F)-c1ccccc1C2(F)F -6.5%, CCCCOC(=O)Nc1nccs1 15.3%, CCN(CC)C(=O)N1CCN(C(=O)c2ccc(C)cn2)CC1 -8%, CCN(CCCNC(=O)C1CCN(S(=O)(=O)c2cnc[nH]2)CC1)c1ccccc1 0%, COc1ccccc1C(=O)NCCn1cc(SCC(=O)NCc2ccco2)c2ccccc21 -4%, Cc1nc(CNS(=O)(=O)c2cccnc2)cs1 -1%, C=C1c2cc(CC)ccc2NC(=O)N1c1ccc(C)cc1 -2%, COc1ccc(C2CC(c3ccc(C)cc3)Nc3ncnn32)cc1 (stereo not drawn) -3.7%, CCOC(=O)CSc1nnc(CNC(=O)c2ccco2)n1-c1ccc(F)cc1 14%, CCOC(=O)C1CCN(C(=O)C2CCN(S(=O)(=O)c3c(C)noc3C)CC2)CC1 10%, COc1ccc(C2CC(c3ccc(Cl)cc3Cl)Nc3nc(N)nn32)cc1OC (stereo not drawn) -5%, O=C(NCc1ccc2c(c1)OCO2)C1CCCN(S(=O)(=O)c2cccs2)C1 (stereo not drawn) 3%, CCOC(=O)N1CCC(NC(=O)Cn2cc3c(n2)CCCCC3)CC1 -1%, CCOC(=O)N1CCC(NC(=O)c2cnn3ccccc23)CC1 2.5%, CC(=O)NC(C)c1nc2ccccc2n1Cc1ccccc1F (stereo not drawn) 1%, COc1ccc(C2OC(=O)CC2C(=O)NC(C)C)cc1 (stereo not drawn) 6%, CC1CCCCC1NC(=O)CCS(=O)(=O)c1cccc2nonc12 (stereo not drawn) 12%, CC(C)(C)c1ccc(C(=O)NCCC(=O)NCc2ccco2)cc1 -4%, Cc1ccc2c(c1)N(CCCC(=O)NCc1cccnc1)C(=O)CO2 -5%, CC1(C)CC(O)C(CCC(O)c2ccccc2)C(C)(C)N1 (stereo not drawn) -6%, O=C1OC(NC(=O)c2ccccc2)C(N2CCOCC2)=C1Cl (stereo not drawn) 6%, O=C(CCCN1C(=O)C2C3C=CC(C3)C2C1=O)N1CCN(c2ccccc2)CC1 (stereo not drawn) 21%, O=C(CN1CCN(C(=O)c2cccc(F)c2)CC1)Nc1ccccc1F 7%, Cc1cccc2c1N(CC(=O)OC(C)C)C(=O)C2=O 10.7%, CCOC(=O)c1c(NC(=O)c2cccs2)sc(C)c1C -11.5%, COc1ccc(N2C(=O)C3CCCN3C2c2cccs2)cc1 (stereo not drawn) 8%, CCCS(=O)(=O)N1CCN(C(=O)c2cccs2)CC1 -15%, CCn1cc(C(=O)NCC2CCCO2)c(=O)c2cc(S(=O)(=O)N3CCCCC3)ccc21 (stereo not drawn) 20%, Cc1nn(C)c(C)c1S(=O)(=O)N1CCc2ccccc21 2%, CCOC(=O)N1CCN(C(=O)c2cnc3n(c2=O)CCS3)CC1 -8%, O=S(=O)(Nc1ccccn1)c1ccc(Oc2ccccc2)cc1 -1.3%, Cn1c(=O)cc(OCCCC(=O)N2CCN(Cc3ccc4c(c3)OCO4)CC2)c2ccccc21 7%, CCOC(=O)C1CCN(C(=O)CC2C(=O)N(Cc3ccccc3)C(C)c3nc4ccccc4n32)CC1 (stereo not drawn) 8%, CCn1c(=O)cc(SCC(=O)NCc2ccc3c(c2)OCO3)c2ccccc21 5%, COc1ccc(Cl)cc1S(=O)(=O)N1CCN(CC(=O)C(C)(C)C)CC1 14%, CCOCCCN1C(=O)CN(C2CCCCC2)C(=O)C1c1ccc(OCC)c(OC)c1 (stereo not drawn) 7%, CCN(CC(=O)Nc1ccc2c(c1)OCCO2)Cc1cc(=O)oc2cc(C)c(C)cc12 -1.5%, Cc1ccc(NC(=O)CN(C)S(=O)(=O)c2cnc[nH]2)cc1C 1%, O=c1ccn(Cc2ccccc2Cl)cc1 -16%, COc1ccc(NC(=O)C2CCCN(S(=O)(=O)c3cccc4cccnc34)C2)cc1 (stereo not drawn) 0%, CCOC(=O)N1CCN(C(=O)c2cn(C)c3ccc(S(=O)(=O)N4CCCC4)cc3c2=O)CC1 -13%, O=S(=O)(NCc1ccccc1Cl)c1cnc[nH]1 -2%, CCCCOc1ccc(C(=O)NCc2ccco2)cc1 -20.5%, CCOc1cc(S(=O)(=O)NCc2ccc3c(c2)OCO3)ccc1F -18.5%, Cc1oc(C)c(C(=O)NCCCC(=O)O)c1C(=O)NCCCC(=O)O 5%, CCC(C)(C(=O)NC1CCCC1)N(C(=O)CNC(C)=O)c1ccc(C)cc1 (stereo not drawn) -12%, CCCCOC(=O)NCN1C(=O)C2C3C=CC(C3)C2C1=O (stereo not drawn) -15%, Cc1cccn2c(=O)c3cc(C(=O)N4COCC4(C)C)n(C)c3nc12 -28%, O=C(CN1CCOCC1)Nc1c2c(nc3c1CCC3)CCC2 -12%, COc1cccc(NS(=O)(=O)c2ccc3[nH]cc(C(=O)NCCCOC(C)C)c(=O)c3c2)c1 -26%, Clc1ccc(Cn2ncc3c(NCc4cccnc4)ncnc32)cc1 -0.5%, COc1ccccc1Cn1c(=S)[nH]c2cc(C(=O)N3CCN(C)CC3)ccc2c1=O 15%, CC(C)OCCCNC(=O)CNC(=O)c1cccs1 10%, CCc1nnc(NC(=O)CSc2nnc(Cc3ccccc3)n2-c2ccc(OC)cc2)s1 -26.5%, O=S1(=O)CCN2C(=N1)SC1=C2CCN(Cc2ccccc2)C1 4%, CCOC(=O)c1sc(=S)n(-c2cccc(OC)c2)c1N -4%, O=C(CC(Cc1ccccc1)C(=O)O)NCCc1ccc2c(c1)OCO2 (stereo not drawn) -16%, CC1=NCCN1S(=O)(=O)c1ccc(Br)c(C)c1 -21.5%, COc1ccc(NC(=O)c2c(SC)nsc2SC)cc1 -23%, O=C(Cn1c(=O)n(Cc2ccco2)c(=O)c2ccccc21)NCC1CCCO1 (stereo not drawn) -8.5%, COc1ccc(NC(=O)CN2CCN(S(=O)(=O)c3ccc(F)cc3)CC2)cc1Cl 9%
